MITF TRPM1 HTS: increases MITF-driven TRPM1 promoter luciferase signal; SK-MEL-5 TRPM1-promoter luciferase, 24 h; % of positive control, neutral wells = 0; AID 588334; 0.75% of 300,000 active; activation, % at 12.5 µM;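 active means mean activation of at least 80% with every replicate also reaching 80%; inconclusive means mean reaches 80% but some replicate falls short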;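 further: 0% = neutral control wells and 100% = parthenolide positive control wells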
esBAF inh: blocks esBAF chromatin remodeling in mouse ES cells | Bmi1-luciferase knock-in reporter, 24 h; 100% = twice the neutral-well signal | reporter increase, % at 12.5 µM | 2% of 350,000 active | AID 602393; in the data active means activation above about 40%; inconclusive means no clear call, values can overlap the other calls;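 further: 0% = median of the plate's neutral control wells and 100% = double that signal; a rise in the Bmi1 reporter signal indicates esBAF inhibition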
FGF22 binding: FGF22 (human) thermal shift binding | recombinant FGF22 thermal shift, SYPRO orange fluorescence; percent of sucrose octasulfate shift, DMSO zero | 1.5% of 340,000 active | AID 651658 | activity (Tm shift, normalised), % at 9.99 µM | Q9HCT0;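 active means mean Tm shift, scaled 0 neutral to 100 positive control, at about 1.3% or above, every replicate too, limit read from the data; inconclusive means no clear call, values can overlap the other calls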
Target sequence (Q9HCT0 whole entry, looked up): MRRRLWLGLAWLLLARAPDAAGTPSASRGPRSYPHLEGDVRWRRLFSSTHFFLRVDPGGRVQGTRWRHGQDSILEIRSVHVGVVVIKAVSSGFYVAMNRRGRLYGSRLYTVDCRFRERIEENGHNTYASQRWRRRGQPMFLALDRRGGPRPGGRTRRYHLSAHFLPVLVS
MLL AF4-AF9 inh: MLL-AF4/AF9 protein interaction inhibition | P42568 | AlphaScreen, biotin-AF4 peptide binding to FLAG-AF9 | inhibition, % at 10 µM | 0.47% of 350,000 active | AID 651704;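 active means every replicate reaching a set inhibition limit, whatever the replicate mean, cut at about 25% in these data; inconclusive means mean inhibition reaches that limit but some replicates miss it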;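 further: 0% = plate neutral control median and 100% = total signal loss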
SMARCA2 activ: SMARCA2 function activation, primary screen. MG213 cells, MMTV-luciferase reporter, dexamethasone, overnight. activation, % at 9.1 µM. 1% of 370,000 active. AID 652017; in the data active means activation above about 7.8%;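 further: 0% = vehicle wells and 100% = reference activator wells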
Wnt bcat act: activators of Wnt/beta-catenin signaling. Wnt/beta-catenin reporter cell assay, activator, plate reader. activation, % at 9.35 µM. 1.2% of 300,000 active. AID 743398; in the data active means activation above about 30%, passing the limit was not always enough; inconclusive means no clear call, values can overlap the other calls;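 further: 0% = neutral control wells and 100% = positive control wells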
Numbers without * were called inactive; ? = inconclusive; / = no result shown. Most compounds without a hit are left out; they make up all but 4.3% or so of the library.

SMILES | MITF TRPM1 HTS | esBAF inh | FGF22 binding | MLL AF4-AF9 inh | SMARCA2 activ | Wnt bcat act
O=C(Nc1ccc(Cl)cc1)c1ccc2nsnc2c1 | 67 | 109* | 0 | -1 | 4 | -1
O=C(Nc1ccc(N=Nc2ccccc2)cc1)c1ccccc1Cl | 121* | / | / | / | 4 | /
O=C(O)C1CCN(C(=O)CSc2nc3ccccc3s2)CC1 | 6 | -11 | 0 | 0 | 0 | -1
C[C@H]1CN([C@@H](C)CO)S(=O)(=O)c2ccc(-c3ccccc3)cc2O[C@H]1CN(C)C(=O)Nc1ccccc1F | / | / | 0 | 5 | / | /
COc1ccc2c3c([nH]c2c1)[C@H](CO)N(C(=O)C1CCOCC1)CC31CCN(Cc2nccs2)CC1 | / | / | 0 | 7 | / | /
O=C(c1cc2ccccc2oc1=O)N(Cc1ccco1)C1CCS(=O)(=O)C1 (stereo unspecified) | 75 | 82* | / | / | 5 | /
COc1ccc(C2CC(c3ccc4ccccc4c3)=NN2C(=O)CNC2CCCCC2)cc1 (stereo unspecified) | 0 | / | 0 | 28* | -3 | -2
Cc1noc(C)c1NC(=O)N(C)C[C@@H]1Oc2c(NC(=O)Nc3ccc(F)cc3)cccc2C(=O)N([C@@H](C)CO)C[C@H]1C | / | -1 | 0 | 0 | / | /
CC1CCCCC12NC(=O)N(CC(=O)NC(=O)Nc1ccc3c(c1)OCCO3)C2=O (stereo unspecified) | 53 | 57* | / | / | 7 | 3
CN(C)CC(=O)N[C@H]1CC[C@H](CCNC(=O)C2CC2)O[C@@H]1CO | / | / | / | -3 | / | /
C[C@@H]1CCCCO[C@@H](CN(C)C(=O)CCCN(C)C)[C@H](C)CN([C@@H](C)CO)C(=O)c2cc(NS(=O)(=O)c3cn(C)cn3)ccc2O1 | / | 0 | -1 | 4 | / | /
CC1CCC(C(C)C)C(OC(=O)COC(=O)c2cc(O)ccc2N)C1 (stereo unspecified) | -11 | / | / | / | 1 | 34*
Cc1ccc(S(=O)(=O)Nc2ccc3c(c2)C(=O)N([C@@H](C)CO)C[C@H](C)[C@H](CN(C)S(=O)(=O)c2ccc(Cl)cc2)OCCCC[C@@H](C)O3)cc1 | / | 3 | -1 | / | / | /
CCCNC(=O)C[C@@H]1CC[C@H]2[C@@H](COc3ccc(NC(=O)Cc4cccs4)cc3C(=O)N2C)O1 | / | -1 | 0 | / | / | /
CN1CCC(=NNC(=O)C(=O)Nc2cccc(Br)c2)CC1 | 5 | / | 43* | -1 | -1 | -2
CCNC(=S)Nc1cccc(S(=O)(=O)Nc2ccccc2OC)c1 | 7 | -7 | 0 | 9 | -3 | 33*
O=C(Nc1ccc(Cl)cn1)c1ccccc1F | 30 | / | / | / | 7 | 39*
Cc1cc2oc(C(=O)Nc3ccc(S(N)(=O)=O)cc3)c(C)c2cc1Cl | -14 | / | 43* | -1 | -3 | -1
Cc1ccc(S(=O)(=O)C2CS(=O)(=O)CC2O)cc1 (stereo unspecified) | 2 | 4 | / | / | -1 | /
CC1CCCCN1CC(=O)Nc1ccc(N2CCCCCC2)cc1 (stereo unspecified) | 6 | / | -1 | 49* | -4 | -1
O=C(N[C@@H]1C=C[C@H](CC(=O)N2CCCCC2)O[C@@H]1CO)c1ccccn1 | / | -2 | 0 | -2 | / | /
O=C1CN(CCN2CC(=O)N(Cc3ccccc3)C(=O)C2)CC(=O)N1Cc1ccccc1 | / | -5 | 44* | 6 | 1 | -3
c1cnc(SCCOc2cccc3ccccc23)nc1 | 106* | / | / | / | 2 | /
COc1cccc2c(=O)c(C(=O)NCCc3ccccc3)c[nH]c12 | / | 55* | 0 | 4 | 5 | 12
COC(=O)c1c(C)[nH]c(C(=O)OCC(=O)c2ccc(C)s2)c1C | 89* | / | 0 | -2 | 1 | -1
SMILES | MITF TRPM1 HTS | esBAF inh | FGF22 binding | MLL AF4-AF9 inh | SMARCA2 activ | Wnt bcat act
COCc1cc(C)nc2sc(C(=O)Nc3ccc(OC)cc3)c(N)c12 | / | 33 | 0 | -4 | 2 | 5
COc1ccc(/C(N)=N/OC(=O)c2cccc([N+](=O)[O-])c2)cc1 | 25 | 64* | / | / | 3 | /
CSc1cccc(NC(=O)c2[nH]c(C)c(C(C)=O)c2C)c1 | 133* | 65* | 0 | 1 | 5 | 19
Cc1ccc2c(C)c(C(=O)N(Cc3ccc(N(C)C)cc3)C3CCS(=O)(=O)C3)oc2c1 (stereo unspecified) | 5 | -18 | 0 | 38* | 0 | -10
COc1cccc(-c2nnc(SCc3cc(C)ccc3C)n2Cc2ccco2)c1 | / | / | / | / | -7 | /
Fc1cccc(Cl)c1CN1CCN(c2ncc(Cc3ccccc3)cn2)CC1 | / | / | 0 | / | -4 | -2
CCOC(=O)c1c2ccc(OCC(=O)N/N=C/c3ccc(C)cc3)cc2n2ccccc12 | -8 | / | / | / | 2 | /
CCCCCCCCN1C(=O)[C@@H](CC(=O)NCc2cccc3ccccc23)C[C@@]2(C(=O)OC)C1=C[C@H](C(C)(C)C)O[C@@H]2C | / | / | 0 | 0 | -2 | -24
Cc1nc2ccc(NC(=O)c3sccc3C)cc2s1 | 44 | 46* | / | / | 6 | 12
Cc1cc(C(=O)COC(=O)c2ccc(O)cc2O)c(C)n1C(C)C | 85* | 61* | 0 | 2 | 6 | 53*
COc1ccc(/C(N)=N/OC(=O)c2cccs2)cc1 | 61 | / | 1 | / | 1 | 40*
CCC(=O)N1C[C@@H](C)[C@H](OC)CN(C)C(=O)c2cc(NC(=O)c3ccc(F)cc3)ccc2OC[C@H]1C | / | 0 | -1 | 0 | / | /
C[C@@H]1CN([C@@H](C)CO)C(=O)c2c(c3ccccc3n2C)-c2ccccc2CO[C@@H]1CN(C)C(=O)c1ccc(F)cc1 | / | 3 | 0 | 1 | / | /
CN1c2ccc(C3=CCCCC3)cc2[C@H]2[C@H](CCN2C(=O)NC2CCCCC2)[C@@H]1CO | / | -2 | 0 | / | / | /
O=C(C[C@@H]1CC[C@@H]2[C@H](COC[C@H](O)CN2Cc2ccc(Cl)cc2)O1)Nc1nccs1 | / | 6 | 0 | 4 | / | /
CCOc1ncnc2c1sc1nc(C)cc(C)c12 | / | 7 | 0 | / | -5 | 8
O=C(Nc1ccc(-c2nc3cc(NC(=O)c4cccs4)ccc3o2)cc1)c1cccs1 | -75 | 2 | / | / | -2 | /
C/C(=N\NC(=O)c1ccc(Cl)cc1)c1ccccn1 | / | -9 | 0 | 6 | 2 | 15
O=C1N=c2ccccc2=C1c1sc(=S)n(NC(=O)c2cccc(O)c2)c1O | -5 | / | 17* | 1 | 2 | -1
Cc1noc(C)c1NC(=O)N1C[C@H](O)COC[C@@H]2O[C@@H](CC(=O)NCC3CCCCC3)CC[C@H]21 | / | 1 | 0 | -2 | / | /
CC1=C(C(=O)N(C)C)CC(CC(=O)NC2CCCCC2)C(=O)N1CCC1=CCCCC1 (stereo unspecified) | / | 70* | 0 | 0 | 2 | -2
Cc1ccc(C(=O)Nc2nc(=O)n(C(=O)c3ccccc3C)s2)cc1 | 22 | 60* | / | / | 1 | /
Cn1c(=O)c2cc(NC(=O)NCc3ccc(Cl)cc3Cl)ccc2n1Cc1ccc(F)cc1 | / | 0 | 45* | -1 | -3 | -1
O=C(COc1ccccc1)N1CCc2ccccc21 | 34 | / | 0 | -19 | 0 | /

Source: PubChem
